A short description of test [1]: A549 cell viability effects, profiling panel, calcein-AM fluorescence, 48 h, basal (AID 1162). Also: test concentration not given here. Particulars: higher = more signal.
Test [2] can be described thus: adipocyte viability effects, profiling panel, cell-based, 3T3-L1 adipocytes, calcein-AM fluorescence, 48 h, basal (AID 1163). Also: test concentration not given here. Particulars: 3T3-L1 adipocytes viability, higher = more signal.
Test [3] in a line: HepG2 cell viability effects, profiling panel, calcein-AM fluorescence, 48 h, basal (AID 1164). Also: test concentration not given here. Particulars: higher = more signal.
Test [4] is described as follows: MM1S cell viability effects, profiling panel, calcein-AM fluorescence, 48 h, basal (AID 1165).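 Also: viability of MM1S multiple myeloma cells under basal unstimulated conditions; test concentration not given here.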 To be noted: higher = more signal.
Test [5] is described as follows: basal RPMI8226 viability, no added stimulus, profiling panel, cell-based, calcein-AM fluorescence, 48 h, PK04 Diversity Set (AID 1166).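 Also: cells grown under basal conditions without added stimulus; test concentration not given here.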 To be noted: RPMI8226 myeloma viability, higher = more signal.
Test [6] in a line: basal HepG2 mitochondrial membrane potential changes, profiling panel, cell-based, JC-1 fluorescence, 24 h, 100 nL compound (AID 1167). Also: test concentration not given here. To be noted: higher = more signal.
A short description of test [7]: basal 3T3-L1 adipocyte mitochondrial potential changes, profiling panel, cell-based, JC-1 fluorescence, 3T3-L1 adipocytes, 24 h, 100 nL compound (AID 1168). Also: test concentration not given here. Particulars: JC-1 mitochondrial fluorescence, higher = more signal, called active from +8 up or from −8 down.
The nature of test [8]: basal RPMI8226 mitochondrial membrane potential changes, profiling panel, cell-based, JC-1 fluorescence, 24 h, 100 nL compound (AID 1169). Also: test concentration not given here. Particulars: RPMI8226 myeloma, JC-1 mitochondrial potential fluorescence, higher = more signal.
The nature of test [9]: basal MM1S mitochondrial membrane potential changes, profiling panel, cell-based, JC-1 fluorescence, 24 h, 100 nL compound (AID 1170). Also: test concentration not given here. Particulars: higher = more signal.
Test [10] can be described thus: A549 lung cancer cell viability effects, profiling panel, resazurin fluorescence, 24 h, PK04 Diversity Set (AID 1171). Also: test concentration not given here. To be noted: higher = more signal, called active from +8 up or from −8 down.
Test [11] is described as follows: HepG2 liver cancer cell viability effects, profiling panel, resazurin fluorescence, 24 h, PK04 Diversity Set (AID 1172). Also: test concentration not given here. Particulars: higher = more signal. On the technique in general: Alamar Blue is a resazurin reagent that responds to reducing activity.
Test [12] is described as follows: basal S. cerevisiae growth modulation, no modifier, primary screen, OD600, strain BY4716, 24 h, basal condition (AID 1173). To be noted: OD600, 24 h, higher = more signal, called active from +8 up or from −8 down.
The nature of test [13]: MM1S myeloma cell viability, profiling panel, resazurin fluorescence, basal, 24 h, PK04 Diversity Set (AID 1174).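 Also: MM1S multiple myeloma cell line; test concentration not given here.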 To be noted: higher = more signal, called active from +8 up or from −8 down.
Test [14] addresses Dihydroorotate dehydrogenase (quinone), mitochondrial (Plasmodium falciparum (isolate 3D7)) (UniProt Q08210). Nature of the test: PfDHODH enzyme inhibitors, primary screen, biochemical, C-terminal His tag, absorbance 600 nm (AID 1175).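 Also: recombinant parasite enzyme with a five histidine tag at its C terminus; test concentration not given here.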 To be noted: DCIP absorbance 600 nm, higher = more signal, called active from +8 up or from −8 down.
Test [15] is described as follows: P. aeruginosa biofilm formation inhibitors, primary screen, strain PAO1, LB-PBS medium, absorbance 600 nm (AID 1176). Also: test concentration not given here. To be noted: P. aeruginosa PAO1 growth/biofilm, A600, 12 h; higher = more signal.
The nature of test [16]: S. cerevisiae RM11-1a growth modifiers, primary screen, strain RM11-1a, OD600, basal, 24 h (AID 1177).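 Also: cultures grown under basal conditions with no added stressor; test concentration not given here.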 Particulars: OD600, 24 h, higher = more signal, called active from +8 up or from −8 down.
The nature of test [17]: E. coli acrAB mutant growth effects, primary screen, E. coli filamentation inducers, strain DRC39, OD650, 24 h (AID 1178).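 Also: growth measured as culture turbidity by optical density at 650 nm; test concentration not given here.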 To be noted: higher = more signal, called active from +8 up or from −8 down.
The nature of test [18]: E. coli acrAB mutant growth effects, primary screen, E. coli filamentation inducers, strain DRC39, OD650, 48 h (AID 1179).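 Also: screen aims at cell division blockers that make cells filament.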 To be noted: E. coli DRC39 delta-acrAB growth, higher = more signal, called active from +8 up or from −8 down.
Test [19] is described as follows: RPMI8226 myeloma cell viability, profiling panel, resazurin fluorescence, basal, 24 h, PK04 Diversity Set (AID 1180).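 Also: RPMI8826 multiple myeloma cell line at 5000 cells per well; test concentration not given here.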 Particulars: higher = more signal.
Test [20] deals with E3 ubiquitin-protein ligase XIAP (Homo sapiens) (UniProt P98170). Nature of the test: XIAP binders, primary screen, biophysical, small-molecule microarray, fluorescence 635 nm (AID 1181).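 Also: score merges 667 nm emission and signal to noise over triplicate slides.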 Particulars: small-molecule microarray binding, higher = more signal.

Here are results for 8 compounds from PubChem BioAssay.

Activity calls are given as the source filed them. Unless noted, no rule for the calls is given here.

Sequence of E3 ubiquitin-protein ligase XIAP (Homo sapiens) (P98170 whole entry, looked up): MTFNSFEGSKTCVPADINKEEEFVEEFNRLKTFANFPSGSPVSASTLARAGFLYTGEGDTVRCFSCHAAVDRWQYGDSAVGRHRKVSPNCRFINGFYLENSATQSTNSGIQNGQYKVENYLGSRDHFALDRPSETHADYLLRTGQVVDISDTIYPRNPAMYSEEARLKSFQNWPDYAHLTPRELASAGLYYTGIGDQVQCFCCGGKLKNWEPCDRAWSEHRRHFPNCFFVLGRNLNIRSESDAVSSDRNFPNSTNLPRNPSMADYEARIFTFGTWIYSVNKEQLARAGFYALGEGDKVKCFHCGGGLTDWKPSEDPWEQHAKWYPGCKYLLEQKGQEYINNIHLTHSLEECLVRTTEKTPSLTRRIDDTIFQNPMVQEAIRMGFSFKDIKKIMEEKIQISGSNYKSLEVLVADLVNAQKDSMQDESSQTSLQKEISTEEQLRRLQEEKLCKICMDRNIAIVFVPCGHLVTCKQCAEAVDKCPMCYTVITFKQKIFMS
Sequence of Dihydroorotate dehydrogenase (quinone), mitochondrial (Plasmodium falciparum (isolate 3D7)) (Q08210 whole entry, looked up): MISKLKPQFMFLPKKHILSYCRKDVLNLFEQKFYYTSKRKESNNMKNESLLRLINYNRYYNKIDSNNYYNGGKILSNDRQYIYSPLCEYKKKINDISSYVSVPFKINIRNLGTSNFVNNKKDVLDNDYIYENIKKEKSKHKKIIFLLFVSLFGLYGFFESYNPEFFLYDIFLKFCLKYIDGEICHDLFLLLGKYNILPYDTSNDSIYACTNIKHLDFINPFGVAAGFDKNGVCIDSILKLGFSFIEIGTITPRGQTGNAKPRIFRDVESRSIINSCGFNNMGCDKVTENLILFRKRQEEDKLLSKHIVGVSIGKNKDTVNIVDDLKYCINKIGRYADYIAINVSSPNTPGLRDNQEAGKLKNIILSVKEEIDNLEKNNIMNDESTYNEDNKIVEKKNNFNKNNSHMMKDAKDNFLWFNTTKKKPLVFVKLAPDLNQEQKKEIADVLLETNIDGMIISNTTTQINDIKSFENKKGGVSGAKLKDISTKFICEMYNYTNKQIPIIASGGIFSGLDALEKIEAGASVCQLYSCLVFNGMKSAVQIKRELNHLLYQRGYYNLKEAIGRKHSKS

For the compound `CCCCC(=C=CC[C@@H](O)c1ccc(OCCO)cc1)C[C@@H](O)COCc1ccccc1`, the z-score in test [1] is 2.64; in [2] it was 0.716; in [3], 2.15; in [4], -1.35; in test [5], -0.586; in [6] it was 0.605. The z-score in test [7] is -0.0104 (inactive); in [8], 0.178; in test [9], -1.18; in [10] it was 0.812 (inactive); in [11], 0.931; in [12] it was -5.91 (inactive). The z-score in test [13] was -0.301 (inactive); in test [15] it was 0.637 (inactive); in [16], -3.31 (inactive); in test [17], 1.9 (inactive); in test [18], 1.55 (inactive); in test [19], -0.342. For the same compound, the composite z-score in [14] is -2.29 (inactive); in [20], 0.124.

`CO[C@H]1O[C@H](CO)[C@@H](OC(=O)Nc2ccc(Oc3ccccc3)cc2)[C@H](OC(=O)Nc2ccccc2-c2ccccc2)[C@@H]1OC(=O)Nc1ccccc1-c1ccccc1`: the z-score in test [1] was -0.0685; in [2], 0.0358; in test [3] it was -0.61; in test [4] it was -0.443; in [5] it was -0.612; in test [6], 0.319. In addition, the z-score in test [7] is 2.46 (inactive); in [8], -1.13; in test [9] it was 0.267; in [10], -0.41 (inactive); in [11], 0.776; in test [12], 1.01 (inactive). Besides, the z-score in test [13] was -0.648 (inactive); in test [15], 0.18 (inactive); in test [16], 2.58 (inactive); in [17] it was -0.325 (inactive); in test [18], -0.0232 (inactive); in test [19] it was -0.296. The results for the composite z-score in [14] and in test [20] were 0.308 (inactive) and -0.117, respectively.

Consider `Cc1ccc(S[C@]2(C(=O)NCCN3CCOCC3)CC(=O)N(Cc3ccccc3C(F)(F)F)[C@@H]2c2ccc(CO)cc2I)cc1`, for which the z-score in test [1] was -0.209; in [2], -0.292; in test [3], -0.695; in test [4], -2.85; in test [5], -2.15; in test [6], -0.178. The z-score in test [7] is -1.03 (inactive); in test [8], -0.793; in [9], -2.36; in test [10] it was 0.683 (inactive); in [11] it was 0.628; in [12], -3.34 (inactive). Further, the z-score in [13] was -2.71 (inactive); in test [15], 0.875 (inactive); in test [16] it was -1.57 (inactive); in test [17], 0.142 (inactive); in test [18] it was 0.0559 (inactive); in test [19], -2.22. In addition, the composite z-score in test [14] was -0.323 (inactive); in [20] it was -0.17.

For `Cc1c(NC(=O)/C(C#N)=C/C=C/c2ccccc2[N+](=O)[O-])c(=O)n(-c2ccccc2)n1C`, the z-score in test [1] was -1.22; in test [2], -0.355; in test [3] it was -1.71; in [4] it was -3.09; in test [5], -2.1; in [6], -1.76. The z-score is -0.0694 (inactive) in test [7]; -0.588 in [8]; -0.994 in test [9]; -1.43 (inactive) in test [10]; -1.25 in [11]; -0.0708 (inactive) in test [12]. Besides, the z-score in [13] was -0.729 (inactive); in [15] it was -0.6 (inactive); in [16], -0.061 (inactive); in test [17], 1.06 (inactive); in [18], -0.241 (inactive); in test [19], -1.73. Also, the composite z-score in test [14] is 0.512 (inactive); in [20], -0.0172.

In the case of `C=C(C(=O)CC[C@H](OC(=O)c1cccnc1)c1ccc(CO)o1)C(C)C`, the z-score in test [1] is -0.242; in [2] it was -0.449; in [3], -0.676; in test [4] it was -0.66; in test [5] it was 0.202; in [6], -2. The z-score in [7] was -1.78 (inactive); in test [8], 0.322; in [9], -0.458; in test [10] it was -0.361 (inactive); in test [11] it was -0.499; in [12] it was -1.02 (inactive). The z-score in test [13] is -0.323 (inactive); in test [15], 0.354 (inactive); in test [16], -0.811 (inactive); in test [17] it was -0.645 (inactive); in [18], -0.631 (inactive); in test [19] it was -0.74. In addition, the results for the composite z-score in [14] and in test [20] were -3.18 (inactive) and -0.187, respectively.

For `COC(=O)C[C@H]1O[C@]2(C(=O)N(C)c3ccccc32)[C@@H](C)[C@@H]1[Si](C)(C)c1ccc(C)cc1`, the z-score was -1.55 in test [1]; 0.163 in test [2]; -0.151 in test [3]; -1.5 in [4]; -4.12 in [5]; -0.39 in test [6]. The z-score is 0.329 (inactive) in [7]; -0.991 in test [8]; 0.413 in test [9]; -0.447 (inactive) in [10]; -0.501 in [11]; -2.64 (inactive) in test [12]. The z-score is 1.47 (inactive) in test [13]; -0.884 (inactive) in test [15]; 0.155 (inactive) in [16]; 1.37 (inactive) in test [17]; -0.466 (inactive) in test [18]; 0.789 in test [19]. Besides, the figures for the composite z-score in [14] and in test [20] were 0.0559 (inactive) and -0.0172, respectively.

Turning to `C=CCOC(=O)[C@H]1[C@@H]2C(=O)O[C@@H](c3ccccc3)[C@@H](c3ccccc3)N2[C@@H](c2ccc(OCCOC(=O)[C@H]3C[C@H]4C(=O)N[C@@H](Cc5ccccc5)C(=O)N4[C@H]3c3ccc(O)cc3)cc2)[C@]12C(=O)Nc1ccc(I)cc12`, the z-score was -0.7 in test [1]; 0.664 in [2]; 1.16 in test [3]; 0.0161 in [4]; -0.321 in test [5]; 0.408 in test [6]. In addition, the z-score is -0.118 (inactive) in test [7]; -0.59 in test [8]; -1.04 in test [9]; -0.0968 (inactive) in test [10]; -0.16 in test [11]; 1.82 (inactive) in test [12]. The z-score in [13] was -0.417 (inactive); in test [15] it was 4.1 (inactive); in test [16], 1.66 (inactive); in test [17] it was -0.359 (inactive); in test [18] it was -0.293 (inactive); in test [19], 0.194. Also, the composite z-score in test [14] was -1.16 (inactive); in [20], 0.0981.

`COC(=O)Cn1c(C(=O)N2CCCC2)cc2c1C[C@H]1CN(C(=O)c3ccccc3)[C@@](Cc3ccc(F)cc3)(C(=O)OC)[C@@H]21`: the z-score was 1.13 in test [1]; 0.0791 in test [2]; 0.476 in test [3]; -0.297 in test [4]; 0.63 in test [5]; 0.669 in [6]. Also, the z-score in [7] was -1.47 (inactive); in test [8] it was -0.135; in test [9], -1.68; in test [10], -0.581 (inactive); in [11] it was 0.716; in test [12], 0.702 (inactive). For the same compound, the z-score in [13] was -1.35 (inactive); in test [15], 0.756 (inactive); in test [16], -1.54 (inactive); in [17], -0.132 (inactive); in test [18] it was -0.181 (inactive); in test [19] it was 0.303. The composite z-score is -0.653 (inactive) in test [14] and 0.303 in test [20].
